Results taken from PubChem BioAssay (NCI).
Where “and” joins values, the source holds several entries; their conditions need not be identical. Equal values may be shown once. Compounds without any hit were thinned out: in the full panel of roughly 83,000, 20% have a hit.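 A percent growth of 40 corresponds to 60% growth inhibition; 0 means no net growth; -100 means all cells died. Active threshold: below 10.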 Calls of active or inactive are those of the source.

Columns and labels:
Experiment in all cases: NCI-60 one-dose screen, 48 h (100 = growth as untreated, 0 = no growth, -100 = all killed)
Conditions in all cases: 10 µM unless noted
[1] = system: RPMI-8226 leukemia
[2] = system: OVCAR-8 ovarian
[3] = system: OVCAR-5 ovarian
[4] = system: OVCAR-4 ovarian
[5] = system: SK-OV-3 ovarian
[6] = system: IGROV1 ovarian
[7] = system: OVCAR-3 ovarian
[8] = system: HS 578T breast
[9] = system: NCI/ADR-RES ovarian
[10] = system: T-47D breast
[11] = system: BT-549 breast
[12] = system: MDA-MB-435 melanoma
[13] = system: SW-620 colon
[14] = system: MCF7 breast
[15] = system: HCT-116 colon
[16] = system: HCC-2998 colon
[17] = system: KM12 colon

Measured: growth

CN1Cn2c(ccc2C(F)(F)F)C(=O)CS1(=O)=O
inactive: [1] 109% | [2] 108% | [3] 96% | [4] 97.4% | [5] 106% | [6] 104% | [7] 112% | [8] 106% | [9] 103% | [10] 115% | [11] 105% | [12] 103% | [13] 104% | [14] 98.4% | [15] 94.9% | [16] 104%

COc1cc2ncnc(Nc3ccc(F)c(Cl)c3)c2cc1OCC(=O)N1CCCCC1
inactive: [1] 81.9% | [2] 89.2% | [3] 67% | [4] 71.7% | [5] 21.3% | [6] 42.8% | [7] 73.2% | [8] 94.4% | [9] 62.1% | [10] 43.6% | [11] 94.4% | [12] 95.3% | [13] 104% | [14] 82.6% | [15] 79.6% | [16] 92.7% | [17] 95.4%

CN1CCN(CCNC(=O)c2cccc(CN3c4cccc5c4C(=Cc4cccnc43)N(C)C5=O)c2)CC1
inactive: [2] 40.8% | [3] 42% | [4] 37.4% | [5] 18.2% | [6] 18.6% | [7] 34.3% | [9] 80.9% | [10] 34.8% | [11] 57.5% | [12] 39.8% | [13] 52.7% | [14] 16.6% | [15] 25.8% | [16] 39.8% | [17] 44.6%
active: [1] 2.26% | [8] -6.06%

CCOc1nc(-c2ccccc2)cc2c(O)c(C(=O)N/N=C/c3ccc(N(C)C)cc3)[nH]c(=O)c12
inactive: [1] 102% | [2] 115% | [4] 148% | [5] 197% | [7] 111% | [8] 94.1% | [9] 105% | [10] 218% | [11] 125% | [12] 118% | [13] 97.8% | [14] 92.9% | [15] 112% | [17] 109%
active: [16] -14.8%

O=C(CCCOc1ccc(Br)cc1)Nc1ncc(Cc2ccc(F)cc2)s1
inactive: [1] 77.6% | [2] 91.5% | [3] 79.4% | [4] 68.7% | [5] 81.7% | [6] 78.5% | [7] 81% | [8] 74.3% | [10] 58% | [13] 58.2% | [14] 23.7% | [15] 36.6% | [16] 73.9% | [17] 36.2%
active: [12] -27.2%

OB(O)c1ccsc1-c1nc2ccc3[nH]ncc3c2c2c1CCCC2
inactive: [1] 60.3% | [2] 66.2% | [3] 92.1% | [4] 72.3% | [5] 15.3% | [6] 32.6% | [7] 85.2% | [8] 32.9% | [9] 75.6% | [10] 53.5% | [12] 27% | [13] 22.7% | [14] 49.3% | [15] 26.4% | [16] 66% | [17] 38.1%

NC(=O)c1c(NC(=O)/C=C/c2cccs2)sc2c1CCC(=O)C2
active: [1] -9.58% | [15] 8.1%
inactive: [2] 20.2% | [3] 79.3% | [4] 14.2% | [5] 94.7% | [6] 24.4% | [7] 13.8% | [8] 26.7% | [9] 52.4% | [10] 16.2% | [11] 20.1% | [12] 14.2% | [13] 15.1% | [14] 14.1% | [16] 85.2% | [17] 14.8%

C/C(=C(\c1ccc(OCCN2CCOCC2)cc1)c1ccc(OC(=O)C2CCCCC2)cc1)c1ccc(Cl)cc1
inactive: [1] 44.8% | [2] 101% | [3] 95.6% | [4] 111% | [5] 96.6% | [6] 103% | [7] 97% | [8] 97.9% | [9] 98% | [10] 66.5% | [11] 91.3% | [12] 94.4% | [13] 96.6% | [14] 79.8% | [15] 78.7% | [16] 94.2% | [17] 98.8%

CC(=O)N1N=C(c2ccc(F)cc2)CC1c1sc(N(C)Cc2ccccc2)nc1Cl (centres undefined)
inactive: [1] 75.2% | [2] 105% | [3] 109% | [4] 88.7% | [5] 101% | [6] 96% | [7] 101% | [8] 109% | [9] 92% | [10] 74.1% | [11] 95.2% | [12] 96.5% | [13] 99.4% | [14] 76% | [15] 84.5% | [16] 91.2% | [17] 92.4%

COc1ccc(C2Nc3nc(SC)nc(N)c3N=C3c4ccccc4CCC32)cc1 (centres undefined)
inactive: [1] 67.5% | [2] 70.5% | [3] 107% | [4] 53.9% | [5] 97% | [6] 55.2% | [7] 65.2% | [8] 97.1% | [10] 80% | [12] 93.2% | [13] 76.1% | [14] 62.9% | [15] 51.5% | [16] 103% | [17] 85.9%

CN1C(=O)/C(=C/c2ccc(C(=O)Nc3ncc(Cc4ccccc4Cl)s3)cc2)SC1=S
active: [12] -18.5%
inactive: [1] 73.3% | [2] 79.3% | [4] 69.6% | [5] 80.5% | [6] 78.8% | [7] 93.3% | [8] 65.8% | [9] 71.6% | [10] 63.4% | [11] 69.5% | [13] 62% | [14] 61.8% | [15] 63.6% | [16] 77.5% | [17] 46.1%

O=C(NNc1ccccc1)c1ccccc1
inactive: [1] 82.2% and 76.6% | [2] 106% and 73.5% | [3] 77.2% and 68.7% | [4] 94.5% and 64.6% | [5] 95.5% and 103% | [7] 81.4% and 101% | [8] 90.8% and 99.1% | [9] 64.3% and 57.6% | [10] 56.5% and 36.8% | [11] 105% and 72.2% | [12] 69.4% | [13] 57.1% and 45.7% | [14] 82.9% and 90.4% | [15] 79.6% and 68.5% | [16] 85.6% | [17] 33.5%

CC(C)(C)c1cc(C(C)(C)c2ccccc2)cc(Cc2cc(C(C)(C)c3ccccc3)cc(C(C)(C)C)c2O)c1O
inactive: [1] 91% | [2] 97.9% | [3] 91.8% | [4] 90.2% | [5] 105% | [6] 96.5% | [7] 106% | [8] 105% | [9] 102% | [10] 95.3% | [11] 93.1% | [12] 115% | [13] 104% | [14] 94.6% | [15] 93.1% | [16] 107% | [17] 106%

COc1ccc2c(c1)oc1c(C)c3c(c(C)c12)C(=O)N(Nc1ccccc1)C3=O
inactive: [1] 112% | [2] 104% | [3] 92% | [4] 100% | [5] 92% | [7] 105% | [8] 105% | [9] 112% | [10] 88.1% | [11] 91.6% | [12] 104% | [13] 110% | [14] 94.7% | [15] 96% | [16] 105% | [17] 97.4%

C=CCN1C=CC(=O)[C@H](O[Si](C)(C)C(C)(C)C)[C@@H]1/C=C/c1ccccc1
active: [1] -16% [100 µM] | [2] -47.1% [100 µM] | [3] -82.8% [100 µM] | [4] -84% [100 µM] | [5] -87.6% [100 µM] | [6] -56.3% [100 µM] | [7] -73.5% [100 µM] | [8] -24.1% [100 µM] | [9] -74.7% [100 µM] | [10] -80.7% [100 µM] | [11] -62.4% [100 µM] | [12] -48.2% [100 µM] | [13] -58.9% [100 µM] | [14] -75.1% [100 µM] | [15] -77.5% [100 µM] | [16] -87.3% [100 µM] | [17] -71.8% [100 µM]
